For one compound, Potency results are on record in PubChem BioAssay AID540327 (National Center for Advancing Translational Sciences (NCATS), 2011).

The target of the assay is Ubiquitin carboxyl-terminal hydrolase 1 (Homo sapiens) (UniProt O94782). Description: Inhibitors of USP1/UAF1: Hit Validation in Primary Assay. To be noted: Ub-Rhodamine cleavage, fluorescence kinetic read. The source says:
Deubiquitinating enzymes (DUBs) are a class of enzymes that can cleave isopeptide bond formed between the C-terminal carboxylate of ubiquitin and a lysine side-chain amino group on the target protein. Among them, ubiquitin specific proteases (USPs) constitute the largest DUB family. Human USPs are emerging as promising targets for pharmacological intervention because of their connection to a number of human diseases, including prostate, colon and breast cancer (1, 2), pediatric acute lymphoblastic leukemia (3), and familial cylindromatosis (4). The advantage of inhibiting USPs lies in the potential specificity of therapeutic intervention that can lead to better efficacy and reduce nonspecific side effects. […] This miniaturized assay has a fluorescent read-out and is used to screen the NIH Molecular Libraries Small Molecule Repository (MLSMR) in order to identify a small molecule that inhibits USP1. […]
3 microliters of reagents (buffer in columns 3 and 4 as negative control and 1nM USP1/UAF1 complex in columns 1, 2, and 5-48) are dispensed into Greiner black solid bottom 1536-well assay plates. […] The plates are immediately centrifuged at 1000 rpm for 15 seconds, and subsequently transferred to a ViewLux high-throughput CCD imager (PerkinElmer) wherein kinetic measurements of fluorescence are acquired using 480 nm excitation/540 nm emission filter set (6 reads every 60 seconds, see Table 1). […]

Where “and” joins values, the source holds several entries; their conditions need not be identical. Equal entries are not always repeated. This is one part of the list. Records with an inconclusive call do not appear. Calls of active or inactive are those of the source. Calls come from the whole dose curve; as a rule, active = well fitted inhibition curve with a large enough effect; inconclusive = small, poorly fitted or top-dose-only effect; inactive = flat fitted curve, though single readings scatter.

Ubiquitin carboxyl-terminal hydrolase 1 (Homo sapiens), sequence (O94782 whole entry, looked up): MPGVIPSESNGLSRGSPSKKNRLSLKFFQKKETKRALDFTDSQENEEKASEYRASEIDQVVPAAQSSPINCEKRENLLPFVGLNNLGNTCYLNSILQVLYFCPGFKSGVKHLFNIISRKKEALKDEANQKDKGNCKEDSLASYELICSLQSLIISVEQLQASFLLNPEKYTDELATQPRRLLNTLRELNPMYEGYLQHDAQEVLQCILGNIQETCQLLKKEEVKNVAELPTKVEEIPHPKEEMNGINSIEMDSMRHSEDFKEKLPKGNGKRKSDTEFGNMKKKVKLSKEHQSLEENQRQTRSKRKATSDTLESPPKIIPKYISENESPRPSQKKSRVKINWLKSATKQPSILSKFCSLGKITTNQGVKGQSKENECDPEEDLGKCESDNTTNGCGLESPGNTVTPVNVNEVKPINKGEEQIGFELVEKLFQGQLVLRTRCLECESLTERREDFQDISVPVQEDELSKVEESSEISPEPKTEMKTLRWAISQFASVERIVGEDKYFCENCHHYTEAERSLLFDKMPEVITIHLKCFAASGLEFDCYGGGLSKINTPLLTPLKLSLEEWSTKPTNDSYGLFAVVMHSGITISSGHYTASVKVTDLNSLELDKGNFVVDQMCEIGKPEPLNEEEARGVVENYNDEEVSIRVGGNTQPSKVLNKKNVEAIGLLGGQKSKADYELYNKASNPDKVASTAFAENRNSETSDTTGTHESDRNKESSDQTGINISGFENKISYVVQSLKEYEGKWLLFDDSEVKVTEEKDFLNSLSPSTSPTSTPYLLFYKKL

`CC(C)c1ccc2c(c1)c(SC(C)(C)C)c(CC(C)(C)C(=O)O)n2Cc1ccc(Cl)cc1`: the Potency is 66.3 µM (active) and 41.8 µM (active).
